A selection: hits, their analogues and other compounds. The true share with any hit is near 2.1%.
Rpn11 block: Rpn11 (PSMD14) deubiquitinase inhibitors, primary screen, biochemical, fluorescence polarization, uHTS; 360,000 compounds, 0.59% hits; human 26S proteasome, Ub4-pepOG fluorescence polarization; 20S core pre-blocked with epoxomicin; inhibition, % at 20 µM;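 active = inhibition at 20 µM, scaled to each plate's controls, above about 33%, limit read from the data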
HNF4A DNA FP: change in binding of human HNF4A to DNA, primary screen, biochemical, fluorescence polarization, FITC-DNA; 1 h; AID 1224865, 2016; 360,000 compounds, 0.3% hits; Hepatocyte nuclear factor 4-alpha (Homo sapiens), P41235; activity change, % at 10 µM; in the data active = activity change above about 30%, passing the limit was not always enough
Target sequence (P41235 whole entry, looked up): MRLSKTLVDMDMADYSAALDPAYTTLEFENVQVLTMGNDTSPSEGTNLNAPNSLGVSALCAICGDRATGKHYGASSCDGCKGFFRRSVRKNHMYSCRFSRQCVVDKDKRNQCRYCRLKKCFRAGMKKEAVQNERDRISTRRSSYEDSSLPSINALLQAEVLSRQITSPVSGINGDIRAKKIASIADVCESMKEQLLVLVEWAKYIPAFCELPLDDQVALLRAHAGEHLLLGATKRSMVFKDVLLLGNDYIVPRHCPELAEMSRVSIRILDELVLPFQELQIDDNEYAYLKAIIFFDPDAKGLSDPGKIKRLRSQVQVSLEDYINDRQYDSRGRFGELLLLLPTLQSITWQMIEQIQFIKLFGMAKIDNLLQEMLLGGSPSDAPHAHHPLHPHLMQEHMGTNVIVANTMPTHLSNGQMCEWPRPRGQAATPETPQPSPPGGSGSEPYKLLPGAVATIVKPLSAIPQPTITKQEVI
TPT1 inh: Candida albicans TPT1 enzyme inhibitors, primary screen, biochemical, fluorescence polarization; 300,000 compounds, 0.81% hits; tRNA 2'-phosphotransferase TPT1 (Candida albicans SC5314); recombinant caTPT1, FP RNA substrate dephosphorylation; AID 1962, 2009; inhibition, % at 5 µM;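 active = inhibition above the mean of all tested compounds plus 3 SD, set per screening campaign, cut at about 24% in these data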;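 note: plate controls were DMSO alone for no effect and ferristatin control at 100 nM for full effect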
Myeloid diff MLP: induction of myeloid progenitor differentiation, primary screen, cell-based, flow cytometry, MLPCN library; ER-HoxA9 myeloid progenitors, lysozyme-GFP differentiation; calls only at 10 µM; 360,000 compounds, 1% hits; AID 624256, 2012;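 active = normalized GFP-positive differentiation at or above the plate's own cutoff, the solvent-only control mean plus 3 SD; inconclusive = no clear call, values can overlap the other calls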;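 note: cells exposed to compound for four days before flow analysis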
Numbers without * were called inactive; i = inactive; ? = inconclusive; . = no result given; + = active, no number.

SMILES	Rpn11 block	HNF4A DNA FP	TPT1 inh	Myeloid diff MLP
CCN(CC)Cc1ccc(NC(=O)c2sc3cc(Cl)ccc3c2Cl)cc1	-0.2	10.5	-1.2	+
Cc1ccc(S(=O)(=O)N2[C@H](CC(=O)c3ccc(Cl)c(Cl)c3)OC[C@@H]2C(C)C)cc1	.	3.8	.	i
COc1ccc(C(=O)N/N=C/c2ccc(OC(=O)c3cccs3)cc2)cc1	-3.6	-0.5	-3.0	i
COc1cc(/C=N/N2C(=O)CSC2=S)cc(Br)c1O	.	75.8*	.	i
Cc1nn(C)c(NC(=O)c2ccc(Cl)cc2Cl)c1Br	-3.3	0.7	-0.7	+
CC(C)(C)NC(=O)C(c1ccc(-c2ccccc2)cc1)n1c(=O)c(-c2ccco2)nc2ccccc21 (configuration not stated)	.	46.0*	.	i
COC1=CC2(O)CCCC2=CC1=O (configuration not stated)	2.5	-0.6	-0.1	+
Cc1ccc(-c2nnn(CC(=O)N(CC(=O)NC3CCCC3)c3cnc4ccccc4c3)n2)o1	5.0	1.8	1.4	+
C[C@H](CO)N1C[C@H](C)[C@@H](CN(C)Cc2ccc(Cl)c(Cl)c2)Oc2c(NC(=O)Cc3ccccc3)cccc2C1=O	2.9	0.5	.	+
N#CC1=C(N)Oc2cc(N)ccc2C1c1ccsc1 (configuration not stated)	4.5	3.9	2.1	i
CCOC(=O)c1sc2nc(CC(=O)OC)nc(NCc3ccco3)c2c1C	-6.5	15.0	.	+
O=C(O)c1ccccc1C(=O)Nc1ccc(Oc2cccc3ccccc23)cc1	-1.3	-1.9	.	i
COCC(=O)N[C@@H]1c2cc(OC)c(OC)cc2C[C@H]1OCc1ccccc1	-1.0	-4.9	.	i
CCOC(=O)Cn1c(-c2ccc(OC)cc2)c(-c2ccc(OC)cc2)nnc1=O	2.6	32.7*	1.9	i
Cc1cccc(C)c1NC(=O)C(c1ccnc2ccccc12)n1c(=O)c(-c2ccco2)nc2ccccc21 (configuration not stated)	.	44.0*	.	i
CN(C)CCN(C)C1CN(C2CCCC2)S(=O)(=O)C1 (configuration not stated)	1.5	-2.6	.	i
Cc1nc(SCc2c(F)cccc2Cl)c2c(=O)n(C)c(=O)n(C)c2n1	7.3	0.8	-4.3	+
O=C(NCc1ccccn1)c1ccc(OC2CCN(Cc3ccc(Cl)s3)CC2)cc1	-1.5	-1.1	-3.2	i
O=C(Nc1cccc(-c2cnc3ccccc3n2)c1)c1ccccc1	-1.9	0.5	0.1	i
CCN1CCN(C(=O)CS(=O)(=O)Cc2nc(-c3cccc(OC)c3)oc2C)CC1	1.6	1.0	-2.1	i
COc1cc(C(=O)NNC(=O)CCOc2ccccc2)cc(OC)c1OC	-3.2	1.8	.	+
Cc1ccc(/C=C2/SC(=S)N(C3CCCCC3)C2=O)o1	101.5*	33.7*	15.1	i
COc1ccc(NC(=O)c2nc[nH]c2C(=O)NCCCCCNC(=O)OC(C)(C)C)cc1	.	.	1.8	.
Cc1ccnc(SCC(=O)Nc2sc3c(c2C#N)CCCC3)n1	-5.1	-1.4	5.0	i
Cc1[nH]c2ccccc2c1/C=N/Nc1ccc([N+](=O)[O-])cc1S(=O)(=O)Nc1ccc(Cl)cc1	.	94.1*	2.4	+
SMILES	Rpn11 block	HNF4A DNA FP	TPT1 inh	Myeloid diff MLP
COc1ccc(NC(=O)Nc2ccc([N+](=O)[O-])cc2)cn1	-41.3	-15.3	-14.9	i
Cc1cc(C)n(-c2ccc(C(=O)NC3CCCCC3)cc2)n1	2.5	1.2	0.7	i
COc1ccc(-c2csc(C(O)c3ccccc3)n2)cn1 (configuration not stated)	2.5	1.8	.	i
COc1cccc(CNC(=O)CCC2CCCN(C(=O)c3ccc(OC)o3)C2)c1 (configuration not stated)	2.8	-1.0	1.5	i
Nc1ccc2nc(-c3ccccc3)cnc2c1	-64.0	-35.6	-39.2	+
Cc1cc(/C=N/NC(N)=S)c(C)n1-c1ccc(Br)cc1	5.4	-2.4	2.0	i
O=C(NCC1COCCO1)c1cc(COc2c(F)cccc2F)on1 (configuration not stated)	-4.5	2.5	5.4	i
Cc1noc(/C=C/N(C)C)c1S(=O)(=O)N1CCN(c2ccccc2)CC1	2.6	-4.9	6.4	i
CC(C)(O)C#Cc1ccc(C(=O)N2CCCC(CNS(=O)(=O)c3cccs3)C2)o1 (configuration not stated)	1.9	0.7	5.0	+
O=C(CSc1ccsc1[N+](=O)[O-])N1CCN(c2ccc(Cl)cc2)CC1	-5.0	-6.8	2.8	+
Cc1cccc(C(=O)N2CCC(=O)N(C(COCc3cccc(C(F)(F)F)c3)Cc3ccccc3)CC2)c1 (configuration not stated)	5.8	-8.6	0.9	+

Source: PubChem BioAssay
